Data on 14 compounds can be found in PubChem BioAssay (NCATS).

Values joined by “and” are separate entries in the source; they are usually repeats but may differ in a detail not shown here. Equal values may be shown once. Records with an inconclusive call do not appear. Active and inactive are the calls of the source. Calls come from the whole dose curve.

The experiment can be described thus: qHTS Assay for Lipid Storage Modulators (AID 1519). For activity change, negative = inhibition: % is set by controls: 0 for no effect and ±100 for the full control effect. The following applies: Drosophila S3 cells, BODIPY lipid droplet/cell ratio, laser cytometry, cells loaded with oleic acid; for activity change, negative = inhibition: at 57.5 µM (top of the series). An excerpt:
NIH Molecular Libraries Probe Production Centers Network [MLPCN]
NIH Chemical Genomics Center [NCGC]
Assay Submitter (PI): Beller, Mathias; Max-Planck-Institut fur Biophysikalische Chemie
NCGC Assay Overview: Storing lipids as a reservoir for energy or the anabolism of elementary metabolites is a common feature of probably all cells and is conserved from bacteria to humans. The universal cellular lipid storage organelle is the so-called lipid storage droplet (LD). Although ubiquitous, LDs share a simple structure composed of a hydrophobic core that harbors the storage lipids, which is shielded by a droplet-specific phospholipid monolayer to which proteins are attached. The current model of LD biogenesis involves an incorporation of the lipid core into the membrane leaflets of the endoplasmic reticulum (ER) followed by a subsequent budding-like maturation of a LD, which ultimately pinches off. Once released, LD volume can increase by localized lipogenesis or fusion of existing droplets. Storage lipids are re-mobilized enzymatically by lipase activity. Lipase regulation in the adipocyte is heavily studied and involves multiple components including catecholamine signaling, the LD-associated proteins Perilipin and comparative gene identification-58 (CGI-58) and at least two lipases named hormone sensitive lipase (HSL) and adipocyte triglyceride lipase (ATGL). LD regulation outside of the adipocyte is poorly understood and only few components are known. However, there is an urgent need to learn more about ectopic fat depots as mislocalized storage of lipids, for example in the liver or muscle, is an eminent health problem associated with insulin resistance or the metabolic syndrome. We developed a laser-scanning cytometer assay to enable 1,536-well screening and combined the results of the small molecules screen with an RNAi database based on lipid storage.
NCGC Assay Protocol Summary:
We dispensed 4 uL of cells at 1.25 x 10^6 cells/mL into LoBase Aurora COC 1,536-well plates (black walled, clear bottom) with a bottle-valve solenoid-based dispenser (Aurora) to obtain 5,000 cells/well. Triacsin C (Sigma-Aldrich T-4540), an inhibitor of long-chain fatty acyl CoA synthetase that blocks synthesis of triglycerides, was used as a positive control for lipid under-storage. A total of 23 nL of compound solution of different concentrations were transferred to the assay plates using a Kalypsys pin tool equipped with a 1,536-pin array containing 10-nL slotted pins (FP1S10, 0.457-mm diameter, 50.8 mm long; V&P Scientific). One microliter of oleic acid (400 uM) was added, and the plate was lidded with stainless steel rubber gasket lined lids containing pinholes. […] Fluorescence was detected by excitation of the fluorophores with a 488-nm laser on an Acumen Explorer (TTP Lab Tech). The total intensity in channel 1 (500-530 nm) reflected lipid droplet accumulation. […] The ratio of the total intensity in PMT channel 1 over total intensity of channel 3 was also calculated. Percent activity was computed relative to an internal control (100% inhibited lipid droplet deposition due to the presence of 20 uM Triacsin C), which was added to 32 wells/plate.
In general terms: In qHTS, concentration-response curves come from the screen itself.

The mark [1] stands for this setting: measured here: cell count channel max response.
The mark [2] stands for this setting: measured here: lipid channel max response.

With `CCCCCCCCCCCCCCC[C@H](O)[C@H](N)CO`, the activity change, negative = inhibition was -9.53% (inactive). Besides, the max response under setting [1] was -83.5%. Further, under setting [2], the max response is -95.1%.
On to `O=C(O)C1=CCNCC1`, for which the activity change, negative = inhibition is 1.16% (inactive) and 3.31% (inactive). Besides, the max response under setting [1] is -10.7% and 4.5%. Further, the max response under setting [2] is -10.6% and 21.6%.
For `Nc1ccc(-c2nc3ccc(-c4nc5ccc(N)cc5[nH]4)cc3[nH]2)cc1`, the activity change, negative = inhibition is -0.707% (inactive). Also, the max response under setting [1] was -29.1%. Moreover, under setting [2], the max response was -26.6%.
For `CC(=O)O[C@H]1CC2(C)[C@@H](C[C@@H](O)[C@H]3[C@@]4(C)CC[C@@H](O)[C@@H](C)[C@@H]4CC[C@@]32C)C1=C(CCC=C(C)C)C(=O)O` (some centres not stated), in that order: 0.469% (inactive), -5.46% and -5.43%.
In the case of `CC(=O)NNC(=O)N1Cc2ccccc2Oc2ccc(Cl)cc21`, the activity change, negative = inhibition is 3.63% (inactive) and -0.28% (inactive). Further, the max response under setting [1] was -1.09% and 39.5%. In addition, the max response under setting [2] was 4.04% and 30.3%.
As to `O=c1[nH]c2ccccc2c2ccccc12`, the activity change, negative = inhibition was 1.72% (inactive). Under setting [1], the max response was determined as 17.8%. Also, under setting [2], the max response came out at 20.4%.
For `CN1CCc2cc(Cl)c(O)cc2[C@@H](c2ccccc2)C1` the same measures were 0.829% (inactive), 25.8% and 26.8%.
As for `O=C(O)Cc1c[nH]c2ccc(O)cc12`, the activity change, negative = inhibition is 1.1% (inactive). Moreover, the max response under setting [1] was -19.7%. Besides, the max response under setting [2] was -16.3%.
With `O=C(O)/C=C/c1ccc(O)c(O)c1`, the activity change, negative = inhibition is 3.74% (inactive) and 0.322% (inactive). For the same compound, the max response under setting [1] was 0.683% and 6.48%. Also, under setting [2], the max response is 7.03% and 6.69%.
As for `CCCn1c(=O)c2[nH]c(C3CCCC3)nc2n(CCC)c1=O`, the activity change, negative = inhibition is 7.3% (inactive). In addition, the max response under setting [1] worked out at 9.56%. In addition, the max response under setting [2] was 17.6%.
Consider `O=C(O)c1cccnc1C(=O)O`, for which the activity change, negative = inhibition is 1.68% (inactive). The max response under setting [1] stood at 9.96%. Also, the max response under setting [2] is 12.5%.
Regarding `O=C(O)c1ccccc1Nc1ccccc1`, the activity change, negative = inhibition was 7.05% (inactive) and 0.0171% (inactive). For the same compound, the max response under setting [1] was 2.57% and -16.2%. The max response under setting [2] is 11.5% and -17.1%.
Consider `Cc1nc(N=Nc2ccc(C(=O)O)cc2)c(COP(=O)(O)O)c(C=O)c1O`, for which the activity change, negative = inhibition was -0.137% (inactive). The max response under setting [1] was -21.8%. Also, under setting [2], the max response was -20.3%.
For `NC(=O)CNCCC(c1ccccc1)c1ccccc1`, in that order: 0.71% (inactive), -14.5% and -14.2%.
